# Laboratory results: PubChem BioAssay AID504832 (National Center for Advancing Translational Sciences (NCATS), 2011)
# Where “and” joins values, the source holds several entries; their conditions need not be identical. Equal values may be shown once. Among all 310,000 compounds or so, about 18,000 (5.8%) were called active. Roughly 22% stayed inconclusive and do not appear here. Calls follow the shape of the dose curve; as a rule, active = well fitted inhibition curve with a large enough effect; inconclusive = small, poorly fitted or top-dose-only effect, or another doubt; inactive = no such curve, though single readings can be large or run the other way. For the sample, actives were picked, then their nearest neighbours and some compounds at random. More than one record can exist for a structure, and the calls need not agree.
# Assay: Primary qHTS for delayed death inhibitors of the malarial parasite plastid, 48 hour incubation
# Settings: P. falciparum luciferase growth in erythrocytes; series mostly up to 28.7 µM; activity change, negative = inhibition: at the top concentration
# How it was run: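 Parasite viability was followed by luminescence of a genomically integrated firefly luciferase. Cultures held 0.1% parasitemia at 2% hematocrit (final), incubated under 5% CO2 at 37 C.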
# % is scaled to controls: 0 for no effect and ±100 for the full control effect; potency is read from the fitted curve at half-maximal effect.
SMILES,"activity change, negative = inhibition",Potency
Cn1cccc1C(=O)N1CCc2ccccc2C1,11.9% (inactive),–
Cc1cc(C(=O)COc2ccccc2Cl)c(C)n1C1CC1,48.6% (inactive),–
CCOC(=O)C1=C(C)N=C2c3ccccc3C(=O)C2C1c1ccc(Br)cc1 (stereo not given),–,9.28 µM (active)
COc1cc(OC)cc(C(=O)NCCSCc2ccc(Cl)cc2)c1,6.73% (inactive),–
Cc1ccnc(NS(=O)(=O)c2ccc(NC(=O)c3oc4ccccc4c3C)cc2)n1,5.56% (inactive),–
CCN(CC(=O)NCc1ccco1)S(=O)(=O)c1ccc(F)cc1,10.8% (inactive),–
Cc1ccccc1NC(=O)Cn1cc(C(=O)C2CC2)c2ccccc21,-28.8% (inactive),–
CN(Cc1ccccc1)C(=O)CCc1ccccc1,7.4% (inactive),–
COCCN(C(=O)CC1CCCCC1)c1c(N)n(CC(C)C)c(=O)[nH]c1=O,-16.3% (inactive),–
c1ccc(-c2nnc(N3CCOCC3)c3ccccc23)cc1,75.3% (inactive),–
CN(C(=O)CN(CCO)CC(=O)N(C)C(C)(C)Cc1ccccc1)C(C)(C)Cc1ccccc1,–,inactive and 9.28 µM (active)
O=C(NNC(=O)C1CCN(c2ncccn2)CC1)c1ccccc1,6.9% (inactive),–
C=CCn1c(SCC(=O)NCC2CCCO2)nc2sc(C)c(C)c2c1=O (stereo not given),11.5% (inactive),–
CN1C(=O)C(CC(=O)Nc2ccccc2)S/C1=N/c1nccs1 (stereo not given),41.6% (inactive),–
CC(C)CC(=O)Nc1ccc(Cc2ccncc2)cc1,5.98% (inactive),–
CC(=O)Oc1cccc(C(=O)Nc2ccccc2NC(=O)c2cccc(OC(C)=O)c2)c1,-11.6% (inactive),–
O=c1cc(CO)oc(CN2CCC(Cc3ccccc3)CC2)c1O,4.38% (inactive),–
CCCOc1ccc(Cc2c(O)nc(N)[nH]c2=O)cc1C,-5.97% (inactive),–
O=C(Nc1cccc(Cl)c1)OCc1ccccn1,93% (inactive),–
S=C(NCc1ccc(Cl)cc1)NC12CC3CC(CC(C3)C1)C2,–,11.7 µM (active)
COc1ccccc1N1CC(C(=O)NCCN2C(=O)S/C(=C\c3cccnc3)C2=O)CC1=O (stereo not given),-2.32% (inactive),–
O=C(C1CCC1)N1CCN(c2ccccc2)CC1,-2.07% (inactive),–
CC1CCN(C(=O)/C(=C\c2ccccc2F)NC(=O)c2ccccc2)CC1,3.13% (inactive),–
COCCCN1C(=O)c2ccc(C(=O)OCC(=O)NCc3ccccc3OC)cc2C1=O,10.5% (inactive),–
O=C(NCc1ccncc1)C1CCCN(S(=O)(=O)c2ccc(Br)cc2)C1 (stereo not given),-2.51% (inactive),–
CC(=O)Oc1cccc(N2C(=O)CC(Nc3ccc(N4CCOCC4)cc3)C2=O)c1 (stereo not given),16% (inactive),–
O=C(/C=C/c1cccc([N+](=O)[O-])c1)OCC(=O)N1CCOCC1,31.3% (inactive),–

SMILES,"activity change, negative = inhibition",Potency
Cc1n[nH]c(=O)c2c(NC(=O)CSc3cc(Cl)ccc3Cl)oc(C)c12,10% (inactive),–
S=C(NCc1ccc(Cl)cc1)NC1CCCCC1,-41.2% (inactive),–
NNC(=O)c1nnn(-c2nonc2N)c1CN1CCCC1,-0.213% (inactive),–
CN(C)CCCO/N=C(\c1ccccc1)c1ccncc1,2.21% (inactive),–
COC(=O)c1ccc(/C=N/NC(=O)C(=O)N2CCCCCC2)cc1,0.0405% (inactive),–
CC(=O)c1cccc(NC(=S)N2CCCC2)c1,11.9% (inactive),–
O=C(NCc1ccncc1)NC12CC3CC(CC(C3)C1)C2,20.8% (inactive),–
Cc1c(C)c(C)c(S(=O)(=O)N2CCC3(CC2)OCCO3)c(C)c1C,14.3% (inactive),–
CCOC(=O)N/N=C/c1cccnc1,8.05% (inactive),–
O=C(NC1CCCCC1)n1c(=O)oc2cc(S(=O)(=O)N3CCCCC3)ccc21,47.3% (inactive),–
O=C(NCc1ccccn1)Nc1ccc(F)cc1,52.2% (inactive),–
COc1cccc(CNS(=O)(=O)c2ccc3c(c2)N(C(C)=O)CCS3)c1,-9.9% (inactive),–
O=C(NCc1ccccc1Cl)C1CCN(S(=O)(=O)c2cccc3nonc23)CC1,5.07% (inactive),–
Cc1cc(C(=O)N/N=C/c2ccccn2)c2ccccc2n1,9.17% (inactive),–
Cc1ccc(C(=O)N/C(=C\c2cn(S(=O)(=O)N(C)C)c3ccccc23)C(=O)N2CCCC2)cc1,–,10.4 µM (active)
COc1cc2c(C(=O)N(C)c3cc(Cl)ccc3OC)cn(C)c(=O)c2cc1OC,19% (inactive),–
Cc1ccc(/C=N/NC(=O)CNC(=O)COc2ccccc2)o1,4.28% (inactive),–
CNC(=O)c1sc(Nc2ccc(OCc3ccccc3)cc2)nc1C,-17.7% (inactive),–
O=C(c1cccnc1)N1CCN(S(=O)(=O)c2cccs2)CC1,-0.715% (inactive),–
O=C(CC1SC(=Nc2ccccc2)N(Cc2ccccn2)C1=O)Nc1cccc(Cl)c1 (stereo not given),–,6.57 µM (active)
Cc1cc(=O)oc2cc(NC(=O)C(C)Oc3ccccc3)ccc12 (stereo not given),4.87% (inactive),–
COc1ccc(Cn2c(=O)sc3ccccc32)cc1OC,3.75% (inactive),–
COc1ccccc1CNS(=O)(=O)c1ccc2c(c1)NC(=O)CS2,28.6% (inactive),–
COc1cc(OC)nc(NC(=O)CCl)n1,7.41% (inactive),–
COc1cccc(CNc2ncc(-c3ccccc3)n2C)c1,31.6% (inactive),–
O=C(Nc1cccc(-c2nnc(-c3ccccc3)o2)c1)C1CCCO1 (stereo not given),-23.1% (inactive),–
COc1ccc(N(Cc2cc3ccc(C)cc3[nH]c2=O)S(=O)(=O)c2ccccc2)cc1,-23% (inactive),–

SMILES,"activity change, negative = inhibition",Potency
c1ccc2cc(CCCc3cc4ccccc4cn3)ncc2c1,41.5% (inactive),–
CC(=O)Nc1ccc(S(=O)(=O)Nc2cc(C)cn(Cc3ccc(C)cc3)c2=O)cc1,8.83% (inactive),–
CC1(C)NC(=O)N(CC(=O)Nc2cc(C(F)(F)F)cc(C(F)(F)F)c2)C1=O,46.2% (inactive),–
COc1cccc(CN(C)CC(=O)NCc2ccccc2Cl)c1OC,-4.79% (inactive),–
CCOC(=O)C1CCN(Cc2c(C(=O)N3CCOCC3)nc3c(C)cccn23)CC1,0.0838% (inactive),–
CCCCN1C(=O)C(=O)N(CC(=O)Nc2cccc(C(C)=O)c2)C1=O,12.2% (inactive),–
Cc1ccnc(N2CCCC(C(=O)Nc3cc(F)ccc3C)C2)n1 (stereo not given),3.36% (inactive),–
Brc1ccccc1CN1CCC(Cc2ccccc2)CC1,-1.06% (inactive),–
CC(C)COC(=O)n1c(=O)oc2ccc(S(=O)(=O)N3CCCCC3)cc21,–,10.4 µM (active)
COc1ccc(C(C)=O)cc1COc1ccc(Cl)c(C)c1,51.1% (inactive),–
O=C(N/N=C/c1ccccn1)c1cccnc1,8.24% (inactive),–
COc1ccccc1CNC(=O)COC(=O)CNS(=O)(=O)c1ccc(NC(C)=O)cc1,-22% (inactive),–
CCC(c1nnnn1Cc1ccccc1)N(Cc1cc2cc(OC)ccc2[nH]c1=O)CC1CCCO1 (stereo not given),–,5.86 µM (active)
Cc1cccc(NC(=O)Cn2cc(C(=O)c3ccco3)c3ccccc32)c1,4.36% (inactive),–
CCCC(=O)N1CCN(c2nnc(-c3ccc(C)cc3)c3ccccc23)CC1,–,4.15 µM (active)
COc1cc(C)cc(CN2CCC(Cc3ccccc3)CC2)c1O,–,0.928 µM (active)
O=C(N/N=C/c1sc(N2CCCCC2)nc1-c1cccs1)c1cccnc1,–,3.29 µM (active)
CCOc1ncccc1C(=O)OCC(=O)Nc1cccc(S(=O)(=O)N2CCCCCC2)c1,60% (inactive),–
Cc1ccc(C(=O)NCC(=O)OCc2nnc(-c3ccccc3)o2)cc1,38.7% (inactive),–
COc1ccc2[nH]c3c(=O)n(Cc4ccco4)cnc3c2c1,34.4% (inactive),–
O=C(O)CSc1c2c(nc3cc(C(=O)Nc4cccc(C(F)(F)F)c4)ccc13)CCCC2,-7.64% (inactive),–
CCC(c1nnnn1Cc1ccco1)N(CCc1ccccc1)Cc1cc2cccc(C)c2[nH]c1=O (stereo not given),–,11.7 µM (active)
COc1ccc(/C=C/C(=O)NC(=S)N2CCCC(C(N)=O)C2)cc1 (stereo not given),-18.6% (inactive),–
Cc1ccc(S(=O)(=O)N(Cc2cc3ccccc3[nH]c2=O)CC2CCCO2)cc1 (stereo not given),4.58% (inactive),–
Cc1c(NC(=O)Nc2cccc([N+](=O)[O-])c2)c(=O)n(-c2ccccc2)n1C,14.8% (inactive),–
CC(C)=CCCC1(C)C=Cc2c(ccc3c2[nH]c2cc(O)c(C)cc23)O1 (stereo not given),–,9.28 µM (active)
CCN(CC)CCOC(=O)c1ccc(NC(=O)CNC(=O)c2ccccc2)cc1,20.2% (inactive),–

SMILES,"activity change, negative = inhibition",Potency
COc1ccc(C(=O)N2CCCCC2C(=O)Nc2ccc(-n3nc(C)cc3C)cc2)o1 (stereo not given),-12.2% (inactive),–
C[C@]12CC[C@@H]3c4ccc(O)cc4C[C@@H](CCCCCCCCCS(=O)CCCC(F)(F)C(F)(F)F)C3[C@@H]1CC[C@@H]2O (stereo not given in full),–,9.53 µM (active)
Cc1ccc(C(=O)COC(=O)CCN2C(=O)C3C4CCC(C4)C3C2=O)cc1C (stereo not given),49.8% (inactive),–
Cc1c(OC(C)C(=O)NCC2CCC(C(=O)O)CC2)ccc2c1oc(=O)c1ccccc12 (stereo not given),-28% (inactive),–
Cc1cccc(N2CCN(c3ccc(NC(=O)/C=C\C(=O)O)cc3)CC2)c1,–,8.28 µM (active)
N#Cc1ccc(OCC(=O)NC(=O)NC2CCS(=O)(=O)C2)cc1 (stereo not given),-8.11% (inactive),–
Cc1cccc(N=C2SC(C)CN2C(=O)CN2C(=O)NC3(CCCC3)C2=O)c1 (stereo not given),-26.9% (inactive),–
O=C(Nc1ccncc1)c1c(F)cccc1F,1.26% (inactive),–
CC(C)C(c1nnnn1CCc1ccccc1)N1CCN(C(=O)c2ccco2)CC1 (stereo not given),-24% (inactive),–
COc1cc([N+](=O)[O-])ccc1NC(=O)CN1CCCC1,22.4% (inactive),–
COc1cccc(CN(C)CC2CCCN(CCc3ccc(Cl)cc3)C2)c1OC (stereo not given),–,5.86 µM (active)
CC1=CC(=Cc2sc3ccccc3[n+]2C)C=C(C)O1,–,0.928 µM (active)
CCN(CC)C(=O)C(=O)Nc1cccc(Br)c1,70.9% (inactive),–
Cc1sc(NC(=O)c2ccc3ncsc3c2)c(C(N)=O)c1C,112% (inactive),–
CCCCCCCCCc1ccc(OCCOCCOCCOCCOCCOCCOCCOCCOCCO)cc1,–,8.49 µM (active)
Cc1cccc(C)c1NC(=O)CNC(=O)c1ccc2c(c1)OCCO2,-8.84% (inactive),–
CCCCCc1ccc(-c2ccc(OCC)cc2)nc1,78.2% (inactive),–
Cc1ccc(/C=N/NC(=O)c2cc3ccccc3cc2O)o1,–,0.586 µM (active)
COc1ccc(/C=C/C(=O)Nc2cccnc2)cc1OC,41% (inactive),–
CCCC(C(=O)OCCN(CC)CC)(c1ccccc1)c1ccccc1,–,6.01 µM (active)
Cc1ccc(C2Nc3cccc4cccc(c34)N2)cc1,0% (inactive),–
O=C(CN1C(=O)NC2(CCOc3ccccc32)C1=O)NCc1ccc(F)cc1 (stereo not given),1.93% (inactive),–
Cc1ccc(-c2nc(CS(=O)(=O)CC(=O)NCc3ccc4c(c3)OCO4)c(C)o2)cc1,2.89% (inactive),–
CCc1ccc(NC(=O)Nc2ccncc2)cc1,–,13.1 µM (active)
